Experimental data published in PubChem BioAssay (NCATS).
Where “and” joins values, the source holds several entries; their conditions need not be identical. Identical values can stand only once. Inconclusive results are not listed. Calls of active or inactive are those of the source. The call rests on the fitted dose curve; in most records, active means well fitted curve in the direction sought with a large enough effect; inconclusive means small, poorly fitted or top-dose-only effect, or another doubt; inactive means no such curve, though single readings can be large; an effect the other way counts as inactive or inconclusive.

Key:
[1] = target: Cellular tumor antigen p53 (Homo sapiens) (UniProt P04637); assay: Primary qHTS for small molecule compounds that upregulate eGFP-tagged delta133p53alpha (in N-terminal) cells. (AID 2060322); details: NCI-H358 eGFP-delta133p53alpha fluorescence, 24 h; activation: hits give high values;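 further: 0% = DMSO vehicle and 100% = reference activator; nearly all actives have a fitted effect of over 75% in size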
Outline: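 NCI-H358 cells pre-induced 24 h with 10 ng/ml doxycycline to express N-terminal eGFP-delta133p53alpha, then dosed 24 h at 37C without doxycycline; fixed, Hoechst-stained, GFP intensity by laser scanning cytometry, normalized to DMSO (0%) and 57.5 uM 5-azacytidine (100%).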

[2] = BET inhibitor-based combinations targeting novel dependencies in MECOM-rearranged (r) AML: SET-2 cell line (AID 2202231); details: SET-2 AML cells viability, CellTiter-Glo luminescence, 48 h; viability: hits give low values, concentration not given here; further: nearly all actives have a fitted effect of over 35% in size; further: potency means the concentration at half of the fitted maximal effect;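 on viability: plate controls were DMSO treated cells for no effect and wells without cells for full effect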
Outline: (§1)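 A 48 hr incubation preceded viability reading by CellTiter-Glo, with 15 min room-temperature development. Dose series had 11 points; normalization used DMSO and empty wells; AUC was computed and mean-centered per line as Z-AUC.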

[3] = BET inhibitor-based combinations targeting novel dependencies in MECOM-rearranged (r) AML: OCI-AML3 cell line (AID 2202232); details: CellTiter-Glo luminescence, 48 h; Potency: OCI-AML3 viability; series mostly up to 46 µM; further: nearly all actives have a fitted effect of over 35% in size; further: potency means the concentration at half of the fitted maximal effect
Outline: as §1

[4] = BET inhibitor-based combinations targeting novel dependencies in MECOM-rearranged (r) AML: HNT-34 cell line (AID 2202234); details: HNT-34 AML viability, CellTiter-Glo luminescence, 48 h; series mostly up to 46 µM; further: nearly all actives have a fitted effect of over 35% in size; further: potency means the concentration at half of the fitted maximal effect
Outline: (§2)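 Each compound is tested in an 11-point concentration series against 500 seeded cells/well for 48 hr. The luminescent viability signal is normalized to DMSO and blank wells, then reduced to AUC and a cell-line-centred Z-AUC.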

[5] = BET inhibitor-based combinations targeting novel dependencies in MECOM-rearranged (r) AML: UCSD-AML1 cell line (AID 2202235); details: UCSD-AML1 AML cells viability, CellTiter-Glo, 48 h; series mostly up to 46 µM; further: nearly all actives have a fitted effect of over 40% in size; further: potency means the concentration at half of the fitted maximal effect
Outline: as §2

[6] = BET inhibitor-based combinations targeting novel dependencies in MECOM-rearranged (r) AML: AML-191 cell line (AID 2202236; further: nearly all actives have a fitted effect of over 35% in size; further: potency means the concentration at half of the fitted maximal effect); details: AML-191 viability, CellTiter-Glo luminescence, 48 h; series mostly up to 46 µM
Outline: as §1

[7] = BET inhibitor-based combinations targeting novel dependencies in MECOM-rearranged (r) AML: AML-194 cell line (AID 2202237; further: nearly all actives have a fitted effect of over 40% in size; further: potency means the concentration at half of the fitted maximal effect); details: AML-194 (MECOM-r AML) viability, CellTiter-Glo, 48 h; series mostly up to 46 µM
Outline: as §1

[8] = BET inhibitor-based combinations targeting novel dependencies in MECOM-rearranged (r) AML: MV-4-11 cell line (AID 2202233); details: MV-4-11 AML viability, CellTiter-Glo luminescence, 48 h; series mostly up to 46 µM; further: nearly all actives have a fitted effect of over 45% in size; further: potency means the concentration at half of the fitted maximal effect
Outline: as §2

Sequence of Cellular tumor antigen p53 (Homo sapiens) (P04637 whole entry, looked up): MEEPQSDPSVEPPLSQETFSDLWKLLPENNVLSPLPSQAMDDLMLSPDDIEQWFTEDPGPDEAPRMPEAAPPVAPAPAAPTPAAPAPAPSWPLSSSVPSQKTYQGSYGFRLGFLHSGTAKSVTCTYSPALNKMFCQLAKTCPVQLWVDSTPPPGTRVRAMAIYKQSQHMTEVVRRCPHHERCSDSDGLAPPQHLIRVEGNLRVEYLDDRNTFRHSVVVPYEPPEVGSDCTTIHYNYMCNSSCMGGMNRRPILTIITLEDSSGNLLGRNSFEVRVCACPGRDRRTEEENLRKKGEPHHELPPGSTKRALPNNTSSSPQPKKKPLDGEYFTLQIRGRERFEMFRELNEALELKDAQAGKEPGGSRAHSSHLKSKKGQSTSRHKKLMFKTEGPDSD

CC(NCCc1ccc(O)cc1)C(O)c1ccc(O)cc1 (stereo not given)
inactive: activation [1] -5.46% | viability [2] 112% | Potency [3] | Potency [4] | Potency [5] | Potency [6] | Potency [7]

COC1CCC(N(C(=O)C2CCC(C)CC2)c2cc(C3=CCCCC3)sc2C(=O)O)CC1 (stereo not given)
inactive: activation [1] -11.2% | viability [2] 113% | Potency [3] | Potency [4] | Potency [5] | Potency [6] | Potency [7]

COc1ccc(Nc2nccc(NCCO)n2)cc1
inactive: activation [1] 25.6% | viability [2] 106% | Potency [4] | Potency [5] | Potency [6] | Potency [7]
active: Potency [3] 23.5 µM

COc1c(C)c2c(c(O)c1C/C=C(\C)CCC(=O)O)C(=O)OC2
active: Potency [2] 1.18 µM | Potency [3] 1.32 µM | Potency [8] 0.742 µM | Potency [5] 0.833 µM | Potency [7] 1.32 µM
inactive: activation [1] 7.34%

CCCCC(CC)COC(=O)C(C#N)=C(c1ccccc1)c1ccccc1 (stereo not given)
inactive: activation [1] -10.7% and -6.01% | viability [2] 108% | Potency [3] | Potency [4] | Potency [5] | Potency [6] | Potency [7]

NC(N)=NC(N)=NCCc1ccccc1
inactive: activation [1] -18.4% and -5.97% | Potency [4] | Potency [5] | Potency [6] | Potency [7]
active: Potency [2] 13.2 µM | Potency [3] 16.6 µM

O=C(Nc1cccc(Cl)c1)Nc1ncc(CCNc2ncnc3ccsc23)s1
active: Potency [2] 20.9 µM | Potency [3] 0.166 µM
inactive: activation [1] -7.26% | Potency [4] | Potency [5]

c1coc(CNc2ncnc3nc[nH]c23)c1
inactive: activation [1] -14.3% | viability [2] 107% | Potency [3] | Potency [8] | Potency [7]

CN(C(Cc1ccc(OS(=O)(=O)c2cccc3cnccc23)cc1)C(=O)N1CCN(c2ccccc2)CC1)S(=O)(=O)c1cccc2cnccc12 (stereo not given)
inactive: activation [1] 8.08% | viability [2] 92.1% | Potency [3]
active: Potency [8] 7.42 µM | Potency [6] 9.34 µM

COC(=O)Nc1cc(Nc2cc(NC3CC3)c3ncc(C#N)n3n2)c(Cl)c(N2CCN(C)CC2)c1
active: Potency [2] 2.95 µM | Potency [3] 3.32 µM | Potency [4] 1.32 µM | Potency [5] 2.63 µM | Potency [6] 2.63 µM | Potency [7] 2.63 µM
inactive: activation [1] -10.3%

Cc1ccc(/C=N/NC(=O)c2ccccc2Oc2ccccc2)o1
inactive: activation [1] -11.8% | viability [2] 107% | Potency [3] | Potency [6] | Potency [7]

O=C(O)C1=CC(O)C(O)[C@H](O)C1 (stereo not given in full)
inactive: activation [1] 16.4% | viability [2] 115% | Potency [8] | Potency [4] | Potency [5] | Potency [6]

CCC(=O)O[C@]1(C(=O)CCl)[C@@H](C)C[C@H]2[C@@H]3CCC4=CC(=O)C=C[C@]4(C)[C@@]3(F)[C@@H](O)C[C@@]21C
active: Potency [8] 20.9 µM | Potency [4] 20.9 µM
inactive: activation [1] 6.69% and -0.269% | viability [2] 97.3% | Potency [5]

CCCc1nc(C(C)(C)O)c(C(=O)O)n1Cc1ccc(-c2ccccc2-c2nn[nH]n2)cc1
inactive: activation [1] -5.2% | viability [2] 116% | Potency [8] | Potency [4] | Potency [5] | Potency [6]

CCOc1cc(N2CCC(O)CC2)ccc1Nc1ncc2c(n1)N(C)c1ccccc1C(=O)N2C
active: Potency [2] 14.8 µM | Potency [8] 2.95 µM | Potency [4] 14.8 µM | Potency [5] 8.33 µM
inactive: activation [1] 72.4%
